# Laboratory results as given in PubChem BioAssay (NCATS).
# Inconclusive results are not listed. Unmarked numbers belong to inactive results. Calls of active or inactive are those of the source. The call rests on the fitted dose curve; in most records, active means well fitted cell-killing curve with a large enough effect; inconclusive means small, poorly fitted or top-dose-only effect, or effect the other way; inactive means flat fitted curve, though single readings scatter.
# Assay: qHTS assay for cell viability of HEK293 cells (AID 743288); further: nearly all actives have a fitted effect of over 50% in size
# Settings: ATP luminescence (CellTiter-Glo), 18 h; max response: stronger effect = lower value
# Summary of the method: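 Parental HEK293 cells were seeded at 2,000 cells/well, rested at least 5 h at 37 C, then exposed to compounds in DMSO for 18 h at 37 C. Viability was read as ATP-dependent luciferase luminescence after 30 min at room temperature.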
# On the % scale 0 is the no-effect control and ±100 the full control effect; potency means the concentration at half of the fitted maximal effect.
Structure (SMILES),Potency,max response
CC[C@@H]1Cc2cc(O)ccc2C2=C1c1ccc(O)cc1C[C@H]2CC,50.1 µM (active),
C/C(=C\c1ccc(C(=O)O)cc1)c1ccc2c(c1)C(C)(C)CCC2(C)C,,-16.6%
CC1=C(/C=C/C(C)=C/C=C/C(C)=C\C(=O)O)C(C)(C)CCC1,,0.628%
CCCc1c(OCCCOc2ccc(OCC(=O)O)cc2)ccc(C(C)=O)c1O,,-9.62%
CCCCCCCCCCCCCCSCC(=O)O,,-15%
CCCc1c(-c2ccc(O)cc2)nn(-c2ccc(O)cc2)c1-c1ccc(O)cc1,,-10.3%

# Assay: qHTS assay for cell viability of the p53RE-bla HCT-116 cell line (AID 743292); further: nearly all actives have a fitted effect of over 55% in size
# Settings: p53RE-bla HCT-116 viability, ATP luminescence, 16 h; series mostly up to 95 µM
# Summary of the method: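 Viability of compound-treated p53RE-bla HCT-116 cells is taken from ATP-dependent luciferase luminescence. Treatment lasts 16 h at 37 C after a 5 h settling period; detection follows 30 min at room temperature.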
row,Structure (SMILES),Potency
1,CC[C@@H]1Cc2cc(O)ccc2C2=C1c1ccc(O)cc1C[C@H]2CC,70.8 µM (active)
2,C/C(=C\c1ccc(C(=O)O)cc1)c1ccc2c(c1)C(C)(C)CCC2(C)C,39.8 µM (active)
3,CC1=C(/C=C/C(C)=C/C=C/C(C)=C\C(=O)O)C(C)(C)CCC1,inactive
4,CCCc1c(OCCCOc2ccc(OCC(=O)O)cc2)ccc(C(C)=O)c1O,inactive
5,CCCCCCCCCCCCCCSCC(=O)O,inactive
6,CCCc1c(-c2ccc(O)cc2)nn(-c2ccc(O)cc2)c1-c1ccc(O)cc1,70.8 µM (active)
